Results published in PubChem BioAssay AID488969 (Vanderbilt High Throughput Screening Facility, 2010).
The full ranking holds about 110,000 compounds; the median of “z-score” is about -0.1, and the highest 2% start at about 2. The entries come from a sample that favours the highest values as a whole. The source made the active and inactive calls.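 The calls were made as follows: active = z-score in the third read window above 3 or below -3; inactive = the rest.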

These molecules were tested against Metabotropic glutamate receptor 8 (Rattus norvegicus) (UniProt P70579) (assay: rat mGluR8 modulators via GIRK flux, primary screen, cell-based, thallium flux, HTS (AID 488969)). Settings: HEK293 rat mGluR8, GIRK (G protein-gated inwardly rectifying potassium channel) thallium flux, FluoZin2; at 10 µM; stronger effect = higher value; submaximal glutamate (EC20) added with thallium.
Chain of Metabotropic glutamate receptor 8 (Rattus norvegicus) (P70579 whole entry, looked up): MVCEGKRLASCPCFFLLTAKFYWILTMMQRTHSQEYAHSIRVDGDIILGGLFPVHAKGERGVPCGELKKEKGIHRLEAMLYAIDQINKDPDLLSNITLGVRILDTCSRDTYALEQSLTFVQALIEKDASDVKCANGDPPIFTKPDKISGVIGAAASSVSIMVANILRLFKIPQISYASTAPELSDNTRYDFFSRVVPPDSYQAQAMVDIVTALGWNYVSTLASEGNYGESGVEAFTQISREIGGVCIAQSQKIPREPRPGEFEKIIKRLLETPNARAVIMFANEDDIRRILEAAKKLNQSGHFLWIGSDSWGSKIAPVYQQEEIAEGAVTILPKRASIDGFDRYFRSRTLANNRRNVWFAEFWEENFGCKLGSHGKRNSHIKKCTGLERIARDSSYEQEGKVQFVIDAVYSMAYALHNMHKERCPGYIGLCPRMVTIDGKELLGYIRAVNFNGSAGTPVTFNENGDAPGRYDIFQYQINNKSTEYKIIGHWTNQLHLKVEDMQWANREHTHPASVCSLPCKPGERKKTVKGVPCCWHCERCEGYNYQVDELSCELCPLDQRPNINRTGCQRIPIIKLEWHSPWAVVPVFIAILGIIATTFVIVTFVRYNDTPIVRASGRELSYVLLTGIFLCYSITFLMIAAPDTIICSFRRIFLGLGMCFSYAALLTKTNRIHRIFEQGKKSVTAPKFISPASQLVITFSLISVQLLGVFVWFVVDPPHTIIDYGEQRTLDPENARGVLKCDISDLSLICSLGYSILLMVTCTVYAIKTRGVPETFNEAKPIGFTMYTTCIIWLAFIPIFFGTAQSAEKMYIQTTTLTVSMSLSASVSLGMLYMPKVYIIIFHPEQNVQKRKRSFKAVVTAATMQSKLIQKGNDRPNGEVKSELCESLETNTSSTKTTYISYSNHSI
`O=C(CSc1nncs1)NCc1ccc2c(c1)OCO2` was tested, and the z-score was -0.652. For `CC(C)CN(/C=N/c1sc2c(c1C#N)CCCCC2)CC(C)C`, the z-score was 2.9. In the case of `O=C(C1CCCN1S(=O)(=O)c1cccc2cccnc12)N1CCn2c1nc1ccccc12` (stereo not drawn), the z-score is reported as 3.63 (active). With `CSC1=NSC2=NC(=O)/C(=C/c3coc4ccccc4c3=O)C(=N)N12` the z-score was 10.4 (active). For `O=C(O)c1cc2c(ccc3ccccc32)[nH]1`, the z-score was -0.467. With `CCc1ccc(Nc2nnc(SCC(=O)Nc3cccc(S(=O)(=O)NC4=NCCCCC4)c3)s2)cc1` the z-score was -0.205. In the case of `Nc1nc(SCc2ccccc2)[nH]c(=O)c1-c1ccccc1`, the z-score is reported as -0.741. Work on `CCSc1cc(N2CCCC2)nc(-c2ccccc2Cl)n1` yielded a z-score of -0.31. Work on `CCC1(CC)C(=O)N(C)C(=O)NC1=NCc1ccccc1` yielded a z-score of 0.146. In the case of `COc1ccc(C(=O)NCC(=O)NCC2COc3ccccc3O2)cc1` (stereo not drawn), the z-score is reported as 1. Molecule `Cc1ccc(-c2nc3ccccc3o2)cc1NC(=S)NC(=O)c1cccs1` has a z-score of 1.65. With `O=c1c2c(nc3c(-c4cccc(Br)c4)c[nH]n13)CCCC2` the z-score was 6.35 (active). For `Nc1nnc(C(=O)c2ccccc2N)s1`, the z-score was 4.29 (active). `CCOc1ccccc1Nc1nc(-c2sc(NC(=O)c3ccc([N+](=O)[O-])cc3)nc2C)cs1` was tested, and the z-score was 0.209. `Cc1cc([N+](=O)[O-])ccc1NC(=O)Cc1ccc(F)cc1` showed a z-score of -0.108. With `COc1ccc(-c2noc(-c3cc(Cl)ccc3Cl)n2)cc1OC` the z-score was 3.41 (active). Molecule `CCC(C)(C)NC(=O)CN(Cc1cccs1)C(=O)CNS(=O)(=O)c1ccc(C)cc1` has a z-score of 0.191. With `CCCOc1ccc(C2c3c(oc4ccccc4c3=O)C(=O)N2CCN(CC)CC)cc1OC` (stereo not drawn) the z-score was 0.615. For `COC(=O)c1cc(OC)c(OC)cc1NC(=O)Nc1ccc(OC)cc1OC`, the z-score was 3.48 (active). With `CCOC(=O)CN(C(=O)c1ccccc1)c1ccccc1C` the z-score was -0.114. `C/C(CC(O)c1ccc2ccccc2n1)=N/O` (stereo not drawn) was tested, and the z-score was 5.27 (active). With `CCn1c(SCc2nc3ccccc3c(=O)[nH]2)nc2ccccc2c1=O` the z-score was -0.672. In the case of `COC(=O)NCc1ccc(S(=O)(=O)N2CCOCC2)cc1`, the z-score is reported as 0.235. `O=C(NCCc1ccncc1)Nc1ccccc1` gave a z-score of 0.141. Molecule `Cc1cccc(C(=O)NNC(=O)C(=O)NC(C)(C)C)c1` has a z-score of 2.45. With `COc1ccc(C(CCNCc2ccccc2)c2ccc(F)cc2)cc1` (stereo not drawn) the z-score was 1.8. For `CC(C)Oc1cc(NC(=O)CSCC(=O)Nc2cccc(C(F)(F)F)c2)c(Cl)cc1Cl`, the z-score was -0.183. For `COc1ccc(N2CCN(C(=O)c3cn(C4CCCC4)c(=O)c4c3c3ccccc3n4C)CC2)cc1`, the z-score was -0.454. Molecule `COCCN=C1Sc2nc3c(C)cccc3cc2CN1Cc1ccco1` has a z-score of 0.0241. `N#Cc1c(NC(=S)NC(=O)c2ccccc2)sc2c1CCC2` showed a z-score of 0.849. In the case of `Cc1ccc(C(=O)Nc2nc(-c3ccccc3)c(-c3ccccc3)o2)cc1`, the z-score is reported as 3.53 (active). With `COc1ccccc1NC(=O)c1cc(S(=O)(=O)N2CCC3(CC2)OCCO3)ccc1F` the z-score was -0.251. `CC1CCCN(C(=O)C2CCCN(S(=O)(=O)c3cccc4nsnc34)C2)C1` (stereo not drawn) was tested, and the z-score was 0.195. Molecule `O=C1CCN(C(=O)Nc2cccc(Cl)c2)N1` has a z-score of -0.0566. With `Cn1c(C(=O)NCCN2CCOCC2)cc2c(=O)n(C)c3ccccc3c21` the z-score was -2.82. In the case of `CC(C(=O)Nc1ccc([N+](=O)[O-])cc1)N1CCN(C/C=C/c2ccccc2)CC1` (stereo not drawn), the z-score is reported as -0.146. With `Cc1cc(C)n(-c2nnc(C)n2NC(=O)c2cccc(Cl)c2)n1` the z-score was 0.0281. `C/C(CC(=O)Nc1cccc2c1CCCC2)=N\NC(=O)c1cccc2ccccc12` was tested, and the z-score was -0.483. Molecule `CC(C)NC(=O)C12CC3CC(C1)CC(n1cnc(Cl)n1)(C3)C2` has a z-score of -0.0733. With `CCOc1ccccc1NC(=O)c1ccc(F)c(S(=O)(=O)N2CCC3(CC2)OCCO3)c1` the z-score was 2.77. In the case of `CCN1C(=O)/C(=C/c2ccc(N3CCCC3)cc2)NC1=S`, the z-score is reported as 1.3. In the case of `O=C(C1CCCN(S(=O)(=O)c2cccc3cccnc23)C1)N1CCc2ccccc21` (stereo not drawn), the z-score is reported as -1.2. Molecule `Cc1cc(C)n(-c2nc3ccccc3nc2NCCc2ccccc2)n1` has a z-score of -0.16. In the case of `COc1ccccc1NS(=O)(=O)c1ccc2oc(SC3CCOC3=O)nc2c1` (stereo not drawn), the z-score is reported as -1.2. Molecule `CCc1ccc(-c2nc(-c3ccncc3)no2)cc1` has a z-score of 2.31. For `Fc1ccc2[nH]c3c(NCCN4CCOCC4)ncnc3c2c1`, the z-score was 0.07. `COc1ccc(S(=O)(=O)N2CCOCC2)cc1NC(=O)c1ccccc1-c1ccc(C(F)(F)F)cc1` showed a z-score of -0.207. Work on `CCCCNC(=S)Nc1cc([N+](=O)[O-])ccc1C` yielded a z-score of 0.706. `COc1ccc(CCNC(=O)c2sc3ccccc3c2Cl)cc1OC` showed a z-score of -0.565. With `COc1cc(CNC2CCCC2)cc(Cl)c1OCc1ccccc1F` the z-score was 2.5. `CC(=O)Nc1ccc(SCC(=O)Nc2ccccc2-c2ccccc2)cc1` gave a z-score of -0.153. For `O=C(CSc1nnc(-c2ccco2)n1-c1ccccc1)N1CCc2ccccc21`, the z-score was 0.00192. For `CCCNC(=O)C(=O)Nc1ccc(N(C)C)cc1`, the z-score was -0.0526. For `COc1cc(/C=N/NC(=O)c2cc3ccccc3cc2O)ccc1OCCN1CCCCC1`, the z-score was -0.0725. `CCCCSc1nc2ccccc2n1CC(=O)O` gave a z-score of -0.412. In the case of `CC1CCc2nn(CC(=O)NC3CCCC3)cc2C1` (stereo not drawn), the z-score is reported as -0.653. With `CCCCNC(=S)N/N=C/c1cc(C)ccc1C` the z-score was 1.48. Molecule `Cc1ccccc1C1C(C#N)=C2NC(=O)c3c(sc4c3CCCCC4)N2C2=C1C(=O)CC(C)(C)C2` (stereo not drawn) has a z-score of 1.56. `Cc1ccc(OCc2nnc(SCC(=O)c3cccs3)n2-c2ccccc2)cc1C` was tested, and the z-score was 0.316. With `COc1cccc(-c2nnc(NC(=O)C(C)C)o2)c1` the z-score was 0.295. For `O=C(CCCCCn1c(=S)[nH]c2ccccc2c1=O)N1CCOCC1`, the z-score was -0.155. In the case of `Cc1cc(C(=O)N=Nc2c(O)n(C(C)C)c3ccccc23)n[nH]1`, the z-score is reported as 0.232. `CC(=O)N1CCC(N(CCN2CCOCC2)C(=S)Nc2cc(C)ccc2C)CC1` showed a z-score of -0.0971. Molecule `N=C1S/C(=C\c2cn[nH]c2-c2ccc(F)cc2)C(=O)N1c1ccccc1F` has a z-score of 0.348. In the case of `C=C(C)CNC(=S)N/N=C1\CCCCc2ccccc21`, the z-score is reported as 3.15 (active). For `Cc1ccc(/C=N/NC(=O)c2cccs2)s1`, the z-score was 1.3. With `CCOC(=O)Cc1csc(NC(=S)NC(=O)c2ccccc2C)n1` the z-score was 9.08 (active). In the case of `N=c1oc2ccc3ccccc3c2cc1-c1nc(-c2ccccc2)cs1`, the z-score is reported as 3.16 (active). For `C#CC(CO)N(CCN(Cc1ccccc1)C(C#C)CO)Cc1ccccc1` (stereo not drawn), the z-score was 2.19. With `O=C(Cc1cccs1)Nc1nc2c(ccc3ccccc32)s1` the z-score was 0.34. For `COc1ccc(N2CCN(C(=O)CSc3nnc4c(C)cc5cc(C)ccc5n34)CC2)cc1`, the z-score was 1.03. In the case of `SC(COCc1ccccc1)CN1CCN(Cc2ccc3c(c2)OCO3)CC1` (stereo not drawn), the z-score is reported as 3.02 (active). In the case of `CCOC(=O)c1cnn2c1[nH]c(=O)c1ccccc12`, the z-score is reported as 1.54.
